Data as given in PubChem BioAssay (NCI).
About 83,000 compounds went through this panel and 20% of them were active in at least one assay; those are over-represented in the sample as a whole.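 Each cell line was grown in a 96-well plate and treated with one concentration of compound for 48 hours. Values below 10 were considered active.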 The source made the active and inactive calls.

These compounds were tested on NCI/ADR-RES ovarian (assay: NCI-60 one-dose screen, 48 h (100 = growth as untreated, 0 = no growth, -100 = all killed)). Settings: 10 µM unless noted.
Description: Growth inhibition of the NCI/ADR-RES human […] tumor cell line is measured as a screen for anti-cancer activity. Cells are grown in 96 well plates and exposed to the test compound for 48 hours. Compounds are tested at a single concentration, which is 10^-5 M for most compounds. The reported endpoint is percent growth (GI% or GIPRCNT), where numbers from 0 - 100% represent growth inhibition, and numbers from -100% - 0 represent cell death. For example, a value of 40 represents 60% growth inhibition. A value of 0 means no net growth occurred over the course of the experiment. A value of -40 indicates 40% of cells at the beginning of the experiment died by the end of the experiment. A value of -100 means all cells are dead at the end of the experiment.
NCI-60 Human Tumor Cell Lines Screen was performed using the standard one-dose NCI protocol, which is described in more detail at https://dtp.cancer.gov/discovery_development/nci-60/default.htm.
Compounds with GIPRCNT values below 10 were considered active. Activity score was based on GIPRCNT using the following formula: […]
Score is 0 for GIPRCNT values of 100 or above, 50 for GIPRCNT values of 0, and 100 for GIPRCNT values of -100.

| Compound | growth |
| --- | --- |
| CS(=O)(=O)c1nccc(-c2c(-c3ccc(F)c(OCc4ccccc4)c3)nc3sccn23)n1 | 99.9% (inactive) |
| COc1cc(OC)c(S(N)(=O)=O)cc1C(=O)/C=C/c1ccccc1 | 48.3% (inactive) |
| CN1CCN(Cc2ccc(NC(=O)c3cncc(C#Cc4[nH]nc5ncncc45)c3)cc2C(F)(F)F)CC1 | 105% (inactive) |
| O=C(Nc1cc(Cl)cc(Cl)c1)Nc1nc2ccc([N+](=O)[O-])cc2s1 | 2.26% (active) |
| O=C(COc1ccc(/C=C2\SC(=O)NC2=O)cc1)Nc1ccc(C(=O)/C=C/c2cc3ccccc3nc2Cl)cc1 | 92.6% (inactive) |
| COc1cc2cc(Oc3ccc(NC(=O)Nc4cc(C(F)(F)F)cc(C(F)(F)F)c4)cc3)c(C)nc2cc1OCCN(C)C | 109% (inactive) |
| COc1cc2cc(Oc3ccc(NC(=O)Nc4cccc(C(F)(F)F)c4)cc3)c(C)nc2cc1OCCN(C)C | 93.9% (inactive) |
| Cc1ccc(Nc2ncnc3c2c(C)nn3-c2ccc([N+](=O)[O-])cc2)cc1 | 80.4% (inactive) |
| CC1CCc2c(sc3nc(SCC(=O)N/N=C/c4cccc(O)c4O)n(-c4ccccc4)c(=O)c23)C1 (stereo not given) | 89.1% (inactive) |
| COc1ccc2c(c1)c(-c1nn3c(=O)cc(-c4ccccc4)nc3s1)cn2C | 27.8% (inactive) |
| CCCCCc1ccc(S(=O)(=O)N(C(C)=O)c2cccc(-c3csc(N(CCN4CCN(C)CC4)C(C)=O)n3)c2)cc1 | 48.3% (inactive) |
| Oc1ccccc1/C=N/Nc1nc(N/N=C/c2ccccc2O)nc(N2CCOCC2)n1 | 22.9% (inactive) |
| C#C[C@]1(O)CC[C@H]2[C@@H]3CC=C4c5sc(-c6cccc(F)c6)nc5CC[C@]4(C)[C@H]3CC[C@@]21C | 89.1% (inactive) |
| NS(=O)(=O)Oc1ccc2nc(Nc3ccc(F)c(F)c3)ccc2c1 | 94.6% (inactive) |
| C#CCOc1ccc(C(Nc2ccc(Cl)cc2)c2nnnn2C2CCCCC2)cc1 (stereo not given) | 76.6% (inactive) |
| Nc1n[nH]c2cccc(C#Cc3cccc(NC(=O)c4cccc(OC(F)(F)F)c4)c3)c12 | 57.1% (inactive) |
| COc1ccc(C(=O)c2c(N)c(C#N)cn2-c2cccc(OC)c2)cc1 | 9.32% (active) |
| Cc1ccc(/C=C/c2nn3c(-c4ccco4)nnc3s2)cc1 | 104% (inactive) |
| Cc1ccc(-c2csc(N/N=C/c3nc4ccccc4n3C3CC3)n2)cc1 | 72.9% (inactive) |
| COc1cc2cc(Oc3ccc(NC(=O)c4cccc(C(F)(F)F)c4)cc3)c(C)nc2cc1OCCN(C)C | 80.7% (inactive) |

| Compound | growth |
| --- | --- |
| CN1C(=O)N(C)C2C1NN=c1s/c(=C\c3ccccn3)c(=O)n12 (stereo not given) | 96.7% (inactive) |
| CN1CCN(c2ccc3c(C(N)=O)c(NC(=O)c4ccc(C(C)(C)C)cc4)sc3c2)CC1 | 85.9% (inactive) |
| Nc1c(C(=O)c2ccccc2)sc2nc(-c3cnccn3)cc(-c3cccs3)c12 | 107% (inactive) |
| CN(C)c1ccc(/C=N/Nc2nc(N/N=C/c3ccc(N(C)C)cc3)nc(N3CCOCC3)n2)cc1 | 99.8% (inactive) |
| O=C1c2c(c3c4cc(Br)ccc4[nH]c3c3ccc4ccccc4c23)C(=O)N1CCN1CCNCC1 | 69.5% (inactive) |
| CN1C(=O)/C(=C/C=C/c2ccco2)SC1=S | 75.6% (inactive) |
| C#C[C@]1(O)CC[C@H]2[C@@H]3CC=C4c5sc(-c6ccc(OC)cc6)nc5CC[C@]4(C)[C@H]3CC[C@@]21C | 83.8% (inactive) |
| O=C(/C=C1\C=CN(CCCCO)c2ccccc21)n1ccc2ccccc21 | 105% (inactive) |
| CCN(CC)c1ccc2cc(C(=O)NCCOCCOCCOCCn3cc(CCC(=O)Nc4ccc(C(=O)c5ccc(NC(=O)OC(C)(C)C)cc5)cc4)nn3)c(=O)oc2c1 | 88.3% (inactive) |
| CCOC(=O)C1=C(C)Nc2nnc(Nc3ccccc3)n2C1c1ccccc1 (stereo not given) | 70.8% (inactive) |
| COc1ccc([C@H]2[C@H](O)C(=O)N2c2cc(OC)c(OC)c(OC)c2)cc1Cl | -10.6% (active) |
| COc1cc2c3c(n(CCCNCC4CC4)c(=O)c2cc1OC)-c1cc2c(cc1C3=O)OCO2 | -13.6% (active) |
| C[C@H]1[C@H](C)CC[C@]2(COC(=O)c3cccnc3)CC[C@]3(C)C(=CC[C@@H]4[C@@]5(C)CCCNC(C)(C)[C@@H]5CC[C@]43C)[C@H]12 | 88.5% (inactive) |
| C#C[C@]1(O)CC[C@H]2[C@@H]3CC=C4c5sc(-c6ccccn6)nc5CC[C@]4(C)[C@H]3CC[C@@]21C | 89.8% (inactive) |
| Oc1ccc(CSc2nnc(-c3cnccn3)o2)c2cccnc12 | 33% (inactive) |
| COc1cccc(/C=C/C(=O)c2ccc(NC(=O)COc3cccc4cccnc34)cc2)c1 | 90.8% (inactive) |
| Oc1ccc(CSc2nnc(-c3ccncc3)o2)c2cccnc12 | 58.4% (inactive) |
| CS(=O)(=O)c1ccc2c(c1)c1c(n2S(=O)(=O)c2ccc(Cl)cc2)CCCC1 | 21% (inactive) |
| CN1CCN(c2ccc(C(=O)/C=C/c3ccc(Cl)c(C(F)(F)F)c3)cc2)CC1 | 64.4% (inactive) |
| COc1cc(/C=N/n2cnc3oc(-c4ccccc4)cc3c2=N)cc(CN2CCN(C)CC2)c1O | 98.7% (inactive) |
